An excerpt weighted towards active compounds, which were near 11% of everything screened.
hNpr1 antagonist = blocks ANP-stimulated signaling of human Npr1 receptor; Potency, µM (series often up to 46.3 µM), for inactives: at the top dose activity change, negative = inhibition, usual class: inhibitors; hit rate 1.6% among 76,000; P16066; HEK293 hNpr1 GloSensor cGMP, ANP-stimulated luminescence; calls by dose curve; note: nearly all actives have a fitted effect of over 60% in size
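Compound pre-incubated 30 min at room temperature on GloSensor-loaded HEK293 cells stably carrying hNpr1 and the pGS-40F cGMP biosensor. Stimulation uses hNppA at 0.1 nM final; luminescence is taken at baseline and 20 min post-agonist.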
Luciferase inh = inhibitors of firefly (Photinus pyralis) luciferase | P08659 | purified P. pyralis luciferase, luminescence, biochemical | Potency, µM (titrated, usually from 115 µM), hits mostly inhibitors | hit rate 2.5% among 76,000; note: nearly all actives have a fitted effect of over 65% in size
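Purified P. pyralis luciferase (10nM final) in 50mM Tris acetate pH 7.5, 10mM Mg acetate, 0.01% Tween-20, 0.05% BSA with 10uM D-luciferin and 10uM ATP. Compounds titrated qHTS. Luminescence imaged on CCD.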
NIH3T3 tox = cytotoxic compounds in NIH 3T3 cells; NIH 3T3 viability, CellTiter-Glo ATP luminescence, 48-72 h; Potency, µM (doses to about 96.7 µM), for inactives: at the highest dose activity change, negative = cytotoxicity, actives largely listed as inhibitors; hit rate 4.3% among 94,000; note: nearly all actives have a fitted effect of over 55% in size
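Cytotoxicity was measured by CellTiter-Glo ATP luminescence after 48 or 72 h compound exposure at 37 °C. Mouse NIH 3T3 fibroblasts were seeded at 400 cells/well and dosed by 23 nL pin transfer.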
HEK cytotox = kills HEK 293 cells | HEK 293 viability, ATP luminescence (CellTiter-Glo), 48-72 h | Potency, µM (doses to about 115 µM), inactives show at the top dose activity change, negative = cytotoxicity, usual class: inhibitors | hit rate 6.6% among 94,000; note: nearly all actives have a fitted effect of over 60% in size
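Luminescence from cellular ATP, measured with CellTiter-Glo, indicates HEK 293 viability. Cells plated at 250 cells/well are treated with compound for 48 or 72 hr at 37 degree Celsius before reagent addition.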
Numbers without * were called inactive; i = inactive; ? = inconclusive; . = not tested or not shown; ! = a repeat was not active; [ ] = dose if it differs, or a comment. Unless noted, calls come from the whole dose curve; as a rule, active = well fitted curve in the direction sought with a large enough effect; inconclusive = small, poorly fitted or top-dose-only effect, or another doubt; inactive = no such curve, though single readings can be large; an effect the other way counts as inactive or inconclusive. % is set by controls: 0 for no effect and ±100 for the full control effect; potency is the fitted concentration of half-maximal effect.

SMILES	hNpr1 antagonist	Luciferase inh	NIH3T3 tox	HEK cytotox
O=C(NC[C@H]1COCc2nc3cc(F)ccc3n21)C1CC1	4%[70.6 µM]	i	79µM*	-7%[230 µM]
O=C(NCc1ccccc1F)c1ccc2nc(-c3ccccn3)oc2c1	.	.	?	71µM*
COc1ccc2nc(C[C@@H]3C[C@@H](C(C)C)[C@H](CNCc4ccc(NC(C)=O)cc4)C=C3C)[nH]c2c1	-15%	i	40µM*	?
COc1ccc(C2(C(=O)N3C[C@@H](Oc4cccnc4)C[C@H]3C(=O)NC3CC3)CC2)cc1	-1%	i	i	-1%
O=C1CC(C(=O)NCc2cc3n(n2)CCN(C2CCCCC2)C3)C2(CCCC2)O1 (centres undefined)	-1%	i	-16%	-33%
CCN(CC)C(=O)c1cccc(-c2ccc(OCCn3ccnc3)cc2)c1	-25%	i	?	45µM*
CC(=O)N1CCN(C(=O)c2cccc(-c3ccccn3)c2)CC1	.	.	-7%[138 µM]	-24%[172 µM]
CNC(=O)c1cc(C2CC2)nc2onc(C3CCN(C(=O)c4ccccc4OC)CC3)c12	.	.	-21%	-7%
COc1ccccc1-c1nccc2c(=O)cc(C3=CCOCC3)oc12	-1%[70.6 µM]	i	13µM*	63µM*
CC(C)C(=O)N1CCC2(CC1)OC(=O)N(Cc1ccccc1C#N)C2(C)c1ccccc1 (centres undefined)	-3%[70.6 µM]	i	?	-9%[172 µM]
COC(=O)[C@@H]1Cc2c([nH]c3ccccc23)[C@H]2C[C@@H](NCc3cccs3)C[C@@H](c3ccc(F)cc3)N21	0%	i	79µM*	?
O=C(c1cccc2[nH]ccc12)N1CC(Oc2ccc(-c3nc(-c4ccccc4)no3)cc2)C1	-27%	16µM*	?	?
O=C(c1cccnc1)N1CC(CNc2ccccc2)C2(C1)CN(c1ccccc1)C2 (centres undefined)	2%[70.6 µM]	i	?	?
O=C1NC2(CCN(C(=O)c3ccccn3)CC2)Oc2ccccc21	0%[70.6 µM]	i	1%[138 µM]	-5%[172 µM]
COc1cccc(NC(=O)Cn2c(=O)c(-c3noc(C)n3)c3n(c2=O)CCCC3)c1	0%	i	-9%	-8%
CCN1c2cc(C(=O)Nc3cccc(Cl)c3)ccc2C(=O)N2CCCCCC21 (centres undefined)	-2%	i	40µM*	?
CC(C)c1nc2c(c(-c3ccc(Cl)cc3)n1)CN(C(=O)C(C)(C)C)CC2	.	.	?	40µM*
Cc1cccc(-c2noc([C@@H]3Cc4nc[nH]c4CN3C(=O)c3ccccc3C(=O)O)n2)c1	4%[70.6 µM]	?	-5%[174 µM]	-15%[172 µM]
COc1cccc(-c2nc(N3CCOCC3)cc3c2CN(C)C3=O)c1OC	5%[70.6 µM]	i	?	?
CN(C)c1ccc(-c2noc([C@@H]3CCCN3Cc3nc4ccccc4n3C)n2)cn1	2%[70.6 µM]	i	?	112µM*
COc1ccc(NC(=O)O[C@@H]2CO[C@H]3[C@@H]2OC[C@@H]3NS(=O)(=O)c2ccc(NC(C)=O)cc2)cc1	-1%	45µM*	?	-6%
Cc1noc2c(N(C)C)cc(-c3cccnc3)nc12	1%[70.6 µM]	i	?	-5%[230 µM]
Cc1cn2nc(C(=O)NCCCc3ccccc3)cc2c(=O)[nH]1	15%	14µM*	-25%	-24%
CN(C)c1nc2c(c(=O)[nH]1)CCN(Cc1cccc(OC(F)(F)F)c1)CC2	-2%	i	-5%	-3%
COc1ccc(CN2C(=O)[C@@H]3C[C@@H](O)CN3C3(CN(Cc4cnc[nH]4)C3)C2=O)cc1	7%[70.6 µM]	i	i	4%[172 µM]
SMILES	hNpr1 antagonist	Luciferase inh	NIH3T3 tox	HEK cytotox
CN(C)c1cccc(-c2cc3c(cn2)CN(Cc2cccnc2)CCN3)c1	-24%[70.6 µM]	?	?	?
CN(C(=O)Cc1cccc(Cl)c1)C1CCCc2ccccc21 (centres undefined)	6%[70.6 µM]	i	?	100µM*
O=C(c1ccc(Cl)cc1)N1CCC2(CC1)C(=O)NCN2CCc1ccc(Cl)cc1	.	.	?	40µM*
Cc1ccccc1NC(=O)C1CCc2nc(N3CCN(C(=O)C(C)C)CC3)sc2C1 (centres undefined)	-8%	i	35µM*	10µM*
CCc1cn[nH]c1C1CCCN(C(=O)c2oc3cc(C)ccc3c2C)C1 (centres undefined)	-3%	i	45µM*	?
c1ccc(-c2ccc3ncc(Nc4ccccn4)n3n2)cc1	-23%[70.6 µM]	i	?	?
Cn1ccc2c(C(=O)NCCc3cnc[nH]3)nc(-c3cccc(C(F)(F)F)c3)cc21	-6%[70.6 µM]	i	35µM*	40µM*
Cc1ccc(-c2cccc(CN3CCCC(c4nc5ccc(C)cc5c(=O)[nH]4)C3)c2)c(C)c1 (centres undefined)	-2%	i	?	35µM*!
O=C1Cc2c(-c3ccccc3Cl)n[nH]c2CN1Cc1ccccc1F	-7%[70.6 µM]	i	?	?
CC(C)(C)C(=O)N1CCC2(CC1)CCN(Cc1cccs1)c1ccccc1O2	-27%	i	?	35µM*
CC(=O)N1C[C@@H](CO)[C@H](NC(=O)c2ccccc2)C1	7%	i	-4%	?
O=C(Nc1ccccc1F)NC1CCN(CCn2nc3n(c2=O)CCCC3)C1 (centres undefined)	.	.	-2%	-6%
COc1cccc(C(=O)N2CCC(C(=O)N3CCC4(CC3)CC(=O)Nc3ccccc3O4)CC2)c1	.	.	-9%	?
Cc1cc(-c2cc3c(cn2)CN(Cc2ccccc2F)CCN3)ccn1	-16%[70.6 µM]	25µM*	?	71µM*
COCCN1Cc2nc(Nc3ccc(F)c(Cl)c3)ccc2OCC1=O	-2%[70.6 µM]	i	?	100µM*
COc1ccc(-c2cccc(C(=O)N3CCC(NC(C)=O)CC3)c2)nn1	.	.	-5%	0%
Cc1cccc(CN2CCCC3(CCN(C(=O)CCc4ccccc4C)C3)C2)c1 (centres undefined)	2%	i	?	89µM*
COc1ccc(C(=O)N2CCN(Cc3ccc(=O)n(C)c3)CC2)cc1F	2%	40µM*	-6%	-19%
O=C(C1CCN([S+](=O)([O-])c2cccs2)CC1)N1CCCC(c2nc3ccncc3[nH]2)C1 (centres undefined)	.	.	-26%	-9%
CC1(c2ccccc2)N(Cc2ccccc2F)C(=O)OC12CCN(C(=O)CN1CCOCC1)CC2 (centres undefined)	3%	i	22µM*	4%
COc1cccc([S+](=O)([O-])N2CCC(C(=O)O)(c3ccccc3)CC2)c1	.	.	-5%	i
CN(C)CCNC(=O)c1nc(-c2ccc(N3CCN(C)CC3)cc2)cc2c1ccn2C	-1%[70.6 µM]	?	7.9µM*	?

Source: PubChem
